From publication PMC7862700, “An all-to-all approach to the identification of sequence-specific readers for epigenetic DNA modifications on cytosine” come the findings set out here.

Holding throughout (experiment): DAPPL (digital affinity profiling via proximity ligation, sequencing); 10 mM Tris-HCl pH 7.5, 50 mM NaCl, 1 mM DTT, 4% glycerol, room temperature, 30 min; GST-TFs on glutathione beads, 16-mer random dsDNA library, 0.1% formaldehyde crosslink after washing; high values mean tight binding
The target in one experiment is T1, FEV (Homo sapiens, UniProt Q99581 1-238).
T1 sequence: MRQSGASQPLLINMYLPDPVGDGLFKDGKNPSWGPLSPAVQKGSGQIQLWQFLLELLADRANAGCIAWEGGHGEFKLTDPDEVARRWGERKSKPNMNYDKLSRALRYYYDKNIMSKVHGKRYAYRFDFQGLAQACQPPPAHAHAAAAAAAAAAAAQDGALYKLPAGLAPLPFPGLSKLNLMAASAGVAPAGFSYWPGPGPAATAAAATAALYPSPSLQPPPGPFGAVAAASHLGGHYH
The note with it: protein: recombinant; tags: N-terminal GST; dsDNA, one strand shown. Put shortly:
(§1)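 Binding signal is defined as a hexamer's read frequency for one factor over its frequency for the tag-only sample. To obtain reads, GST-fused human transcription factors were expressed in yeast, captured on glutathione beads, barcoded with DNA and pooled with that sample. Pools met 200 nmole of a 16-mer random double-stranded DNA library in Tris/NaCl/DTT/glycerol buffer for 30 min at room temperature before washing, 0.1% formaldehyde crosslinking, proximity ligation (BsaI/T4 ligase, 1 h, 37 °C), PCR and Illumina NextSeq500 sequencing.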

In the next experiment the target is ETV5 (Homo sapiens, UniProt P41161 1-510). Conditions: protein: recombinant; tags: N-terminal GST; dsDNA, one strand shown. Put shortly: as §1
A further experiment concerns the target HSF1 (Homo sapiens, UniProt Q00613 1-529). The note with it: protein: recombinant; tags: N-terminal GST; chain copies: 3; dsDNA, one strand shown. The method in brief:
as §1

A further experiment concerns the target T2, SPIC (Homo sapiens, UniProt Q8N5J4 1-248).
T2 sequence: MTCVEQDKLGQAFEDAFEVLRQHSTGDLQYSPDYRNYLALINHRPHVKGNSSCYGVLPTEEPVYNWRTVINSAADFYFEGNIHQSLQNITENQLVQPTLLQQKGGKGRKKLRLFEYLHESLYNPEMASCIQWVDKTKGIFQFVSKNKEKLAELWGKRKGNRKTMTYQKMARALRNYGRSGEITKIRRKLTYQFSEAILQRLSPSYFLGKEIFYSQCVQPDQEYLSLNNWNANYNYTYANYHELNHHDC
Conditions: protein: recombinant; tags: N-terminal GST; dsDNA, one strand shown. Put shortly:
as §1

A further experiment addresses ELF4 (Homo sapiens, UniProt Q99607 1-663). Conditions: protein: recombinant; tags: N-terminal GST; dsDNA, one strand shown. The method in brief: as §1
Another experiment concerns the target T3, ELK4 (Homo sapiens, UniProt P28324-2 1-405).
T3 sequence: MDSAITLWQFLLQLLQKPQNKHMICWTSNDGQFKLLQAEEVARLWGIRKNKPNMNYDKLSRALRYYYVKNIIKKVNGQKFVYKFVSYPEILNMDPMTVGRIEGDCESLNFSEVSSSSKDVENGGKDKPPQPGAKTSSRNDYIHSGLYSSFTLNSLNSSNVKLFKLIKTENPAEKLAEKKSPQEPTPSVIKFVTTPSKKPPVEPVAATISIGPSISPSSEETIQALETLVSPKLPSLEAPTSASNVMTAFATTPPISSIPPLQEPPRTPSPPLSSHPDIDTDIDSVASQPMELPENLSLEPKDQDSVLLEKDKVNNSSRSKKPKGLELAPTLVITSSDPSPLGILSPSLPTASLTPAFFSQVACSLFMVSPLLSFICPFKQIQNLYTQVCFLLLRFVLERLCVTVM
The note with it: protein: recombinant; tags: N-terminal GST; dsDNA, one strand shown. Put shortly: as §1

The next experiment addresses T4, ETV2 (Homo sapiens, UniProt O00321 1-342).
T4 sequence: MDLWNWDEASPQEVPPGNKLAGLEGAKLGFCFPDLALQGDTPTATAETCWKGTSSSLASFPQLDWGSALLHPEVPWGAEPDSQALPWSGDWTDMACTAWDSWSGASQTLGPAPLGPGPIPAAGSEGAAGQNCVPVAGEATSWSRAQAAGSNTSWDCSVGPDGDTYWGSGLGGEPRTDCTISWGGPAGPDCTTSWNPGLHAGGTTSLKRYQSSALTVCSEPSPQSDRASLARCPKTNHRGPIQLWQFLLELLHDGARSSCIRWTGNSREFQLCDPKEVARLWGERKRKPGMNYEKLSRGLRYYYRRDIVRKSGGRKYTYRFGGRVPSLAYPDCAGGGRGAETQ
The note with it: protein: recombinant; tags: N-terminal GST; dsDNA, one strand shown. The method in brief: as §1

The target in the next experiment is T5, ELF3 (Homo sapiens, UniProt P78545 1-371).
T5 sequence: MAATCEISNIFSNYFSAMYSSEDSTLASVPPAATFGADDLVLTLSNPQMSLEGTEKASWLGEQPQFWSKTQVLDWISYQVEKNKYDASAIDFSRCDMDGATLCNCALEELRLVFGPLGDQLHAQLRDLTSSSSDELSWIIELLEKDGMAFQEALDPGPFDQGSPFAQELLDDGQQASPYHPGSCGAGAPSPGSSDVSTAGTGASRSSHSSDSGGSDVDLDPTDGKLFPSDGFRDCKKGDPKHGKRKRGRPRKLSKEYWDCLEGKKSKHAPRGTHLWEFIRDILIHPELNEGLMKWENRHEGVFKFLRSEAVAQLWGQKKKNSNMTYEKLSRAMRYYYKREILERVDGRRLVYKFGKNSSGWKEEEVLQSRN
Conditions: protein: recombinant; tags: N-terminal GST; dsDNA, one strand shown. The method in brief: as §1

The target in a further experiment is CRX (Homo sapiens, UniProt O43186 1-299). Conditions: protein: recombinant; tags: N-terminal GST; dsDNA, one strand shown. The method in brief:
as §1

The target in a further experiment is ETV1 (Homo sapiens, UniProt P50549 1-477). Conditions: protein: recombinant; tags: N-terminal GST; dsDNA, one strand shown. Put shortly:
as §1

In a further experiment the target is T6, ERF (Homo sapiens, UniProt P50548 1-548).
T6 sequence: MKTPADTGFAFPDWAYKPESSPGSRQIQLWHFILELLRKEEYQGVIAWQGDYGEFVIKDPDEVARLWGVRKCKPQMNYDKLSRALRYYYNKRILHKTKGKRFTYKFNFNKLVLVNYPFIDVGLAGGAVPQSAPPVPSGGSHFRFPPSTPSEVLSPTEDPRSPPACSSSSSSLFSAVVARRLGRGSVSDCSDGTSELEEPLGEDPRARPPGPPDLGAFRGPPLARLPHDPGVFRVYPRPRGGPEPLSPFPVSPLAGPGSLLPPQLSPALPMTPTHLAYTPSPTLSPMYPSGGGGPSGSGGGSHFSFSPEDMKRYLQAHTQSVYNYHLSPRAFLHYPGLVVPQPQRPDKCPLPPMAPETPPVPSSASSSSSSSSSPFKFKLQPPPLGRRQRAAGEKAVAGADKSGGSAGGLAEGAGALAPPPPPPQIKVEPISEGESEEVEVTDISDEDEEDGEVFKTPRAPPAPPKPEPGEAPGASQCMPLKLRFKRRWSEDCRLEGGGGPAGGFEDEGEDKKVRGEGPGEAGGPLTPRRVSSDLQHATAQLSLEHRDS
Conditions: protein: recombinant; tags: N-terminal GST; dsDNA, one strand shown. The method in brief: as §1

The target in another experiment is T7, ETV3L (Homo sapiens, UniProt Q6ZN32 1-361).
T7 sequence: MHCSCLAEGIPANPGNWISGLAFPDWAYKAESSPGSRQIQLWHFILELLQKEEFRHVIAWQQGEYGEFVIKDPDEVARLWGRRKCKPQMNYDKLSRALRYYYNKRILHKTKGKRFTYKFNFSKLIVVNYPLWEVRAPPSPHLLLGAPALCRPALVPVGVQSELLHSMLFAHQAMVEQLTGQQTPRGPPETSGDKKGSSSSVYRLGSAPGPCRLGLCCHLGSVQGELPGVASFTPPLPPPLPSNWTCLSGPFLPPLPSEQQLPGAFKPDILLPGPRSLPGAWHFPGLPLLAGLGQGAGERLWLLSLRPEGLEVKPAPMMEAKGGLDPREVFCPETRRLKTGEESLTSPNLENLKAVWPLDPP
The note with it: protein: recombinant; tags: N-terminal GST; dsDNA, one strand shown. Put shortly: as §1

A further experiment has as its target T8, ETS2 (Homo sapiens, UniProt P15036 1-469).
T8 sequence: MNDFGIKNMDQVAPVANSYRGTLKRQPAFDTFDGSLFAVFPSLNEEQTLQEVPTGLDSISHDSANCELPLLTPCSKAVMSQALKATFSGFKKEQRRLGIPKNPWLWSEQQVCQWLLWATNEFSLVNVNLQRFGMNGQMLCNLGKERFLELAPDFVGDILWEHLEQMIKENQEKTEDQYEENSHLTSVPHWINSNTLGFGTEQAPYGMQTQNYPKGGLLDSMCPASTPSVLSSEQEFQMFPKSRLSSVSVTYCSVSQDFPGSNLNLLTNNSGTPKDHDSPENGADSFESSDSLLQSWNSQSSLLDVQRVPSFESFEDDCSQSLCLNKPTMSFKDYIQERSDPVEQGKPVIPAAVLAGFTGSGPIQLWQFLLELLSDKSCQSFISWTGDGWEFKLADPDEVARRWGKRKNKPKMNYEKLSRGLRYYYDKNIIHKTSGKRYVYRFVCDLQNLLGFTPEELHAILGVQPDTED
The note with it: protein: recombinant; tags: N-terminal GST; dsDNA, one strand shown. Put shortly: as §1

The target of a further experiment is T9, SPDEF (Homo sapiens, UniProt O95238 1-335).
T9 sequence: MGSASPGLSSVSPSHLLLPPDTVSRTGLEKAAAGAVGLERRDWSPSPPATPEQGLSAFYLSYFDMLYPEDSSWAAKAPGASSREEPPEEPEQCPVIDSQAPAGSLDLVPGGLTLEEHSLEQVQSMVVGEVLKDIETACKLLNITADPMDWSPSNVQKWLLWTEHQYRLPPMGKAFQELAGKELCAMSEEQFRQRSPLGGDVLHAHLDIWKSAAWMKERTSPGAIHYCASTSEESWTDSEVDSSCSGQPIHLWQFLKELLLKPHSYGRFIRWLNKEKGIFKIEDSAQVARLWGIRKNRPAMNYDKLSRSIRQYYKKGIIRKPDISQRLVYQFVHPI
The note with it: protein: recombinant; tags: N-terminal GST; dsDNA, one strand shown. Put shortly:
as §1

A further experiment addresses T10, ETV7 (Homo sapiens, UniProt Q9Y603 1-341).
T10 sequence: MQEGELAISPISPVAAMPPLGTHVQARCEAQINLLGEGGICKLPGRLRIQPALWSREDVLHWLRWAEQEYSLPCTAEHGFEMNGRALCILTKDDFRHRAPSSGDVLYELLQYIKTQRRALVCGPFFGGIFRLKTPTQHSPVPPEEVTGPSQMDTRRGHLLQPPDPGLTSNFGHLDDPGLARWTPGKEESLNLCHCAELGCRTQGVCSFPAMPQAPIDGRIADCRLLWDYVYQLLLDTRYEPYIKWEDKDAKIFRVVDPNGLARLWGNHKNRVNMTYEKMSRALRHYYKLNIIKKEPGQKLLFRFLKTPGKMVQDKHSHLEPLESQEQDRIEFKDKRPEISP
The note with it: protein: recombinant; tags: N-terminal GST; dsDNA, one strand shown. Put shortly:
as §1

The next experiment addresses T11, ELF5 (Homo sapiens, UniProt Q9UKW6-2 1-255).
T11 sequence: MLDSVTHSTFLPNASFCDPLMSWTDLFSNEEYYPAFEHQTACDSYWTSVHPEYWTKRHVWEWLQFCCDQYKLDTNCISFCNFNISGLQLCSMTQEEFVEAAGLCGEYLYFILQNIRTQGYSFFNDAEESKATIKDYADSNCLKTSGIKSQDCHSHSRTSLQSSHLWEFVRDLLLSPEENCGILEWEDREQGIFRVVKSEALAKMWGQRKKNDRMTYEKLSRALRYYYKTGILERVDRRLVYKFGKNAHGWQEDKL
The note with it: protein: recombinant; tags: N-terminal GST; dsDNA, one strand shown. The method in brief: as §1

The target of the next experiment is T12, ETV3 (Homo sapiens, UniProt P41162-2 1-143).
T12 sequence: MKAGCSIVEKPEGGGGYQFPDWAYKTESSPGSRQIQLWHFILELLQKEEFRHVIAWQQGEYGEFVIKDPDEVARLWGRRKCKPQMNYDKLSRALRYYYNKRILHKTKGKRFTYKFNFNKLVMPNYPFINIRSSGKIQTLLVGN
Conditions: protein: recombinant; tags: N-terminal GST; dsDNA, one strand shown. Put shortly:
as §1

For another experiment, the target named is ETV6 (Homo sapiens, UniProt P41212 1-452). Conditions: protein: recombinant; tags: N-terminal GST; dsDNA, one strand shown. The method in brief:
as §1

CRX, sequence (O43186 whole entry): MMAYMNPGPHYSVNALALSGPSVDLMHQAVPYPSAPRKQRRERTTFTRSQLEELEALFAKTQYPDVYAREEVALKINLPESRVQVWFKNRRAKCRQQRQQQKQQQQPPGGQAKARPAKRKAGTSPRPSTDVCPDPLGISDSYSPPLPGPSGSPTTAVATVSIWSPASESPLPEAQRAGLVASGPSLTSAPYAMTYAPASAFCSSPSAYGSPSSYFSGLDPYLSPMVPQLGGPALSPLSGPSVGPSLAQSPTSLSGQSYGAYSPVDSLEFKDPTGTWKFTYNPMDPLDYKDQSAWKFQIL
ETV5, sequence (P41161 whole entry): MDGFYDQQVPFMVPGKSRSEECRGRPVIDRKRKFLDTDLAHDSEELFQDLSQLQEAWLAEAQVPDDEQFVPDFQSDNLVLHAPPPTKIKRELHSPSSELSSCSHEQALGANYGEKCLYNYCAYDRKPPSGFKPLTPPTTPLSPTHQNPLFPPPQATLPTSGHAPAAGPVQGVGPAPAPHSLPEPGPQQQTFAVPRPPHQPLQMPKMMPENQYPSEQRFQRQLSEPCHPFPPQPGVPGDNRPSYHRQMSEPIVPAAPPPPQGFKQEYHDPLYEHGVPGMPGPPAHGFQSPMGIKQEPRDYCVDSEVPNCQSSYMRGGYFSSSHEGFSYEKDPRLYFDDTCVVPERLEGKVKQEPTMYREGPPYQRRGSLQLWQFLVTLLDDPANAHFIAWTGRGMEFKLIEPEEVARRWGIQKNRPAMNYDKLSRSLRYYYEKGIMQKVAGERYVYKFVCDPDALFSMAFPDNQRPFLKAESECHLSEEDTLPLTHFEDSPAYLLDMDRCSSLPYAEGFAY
ETV6, sequence (P41212 whole entry): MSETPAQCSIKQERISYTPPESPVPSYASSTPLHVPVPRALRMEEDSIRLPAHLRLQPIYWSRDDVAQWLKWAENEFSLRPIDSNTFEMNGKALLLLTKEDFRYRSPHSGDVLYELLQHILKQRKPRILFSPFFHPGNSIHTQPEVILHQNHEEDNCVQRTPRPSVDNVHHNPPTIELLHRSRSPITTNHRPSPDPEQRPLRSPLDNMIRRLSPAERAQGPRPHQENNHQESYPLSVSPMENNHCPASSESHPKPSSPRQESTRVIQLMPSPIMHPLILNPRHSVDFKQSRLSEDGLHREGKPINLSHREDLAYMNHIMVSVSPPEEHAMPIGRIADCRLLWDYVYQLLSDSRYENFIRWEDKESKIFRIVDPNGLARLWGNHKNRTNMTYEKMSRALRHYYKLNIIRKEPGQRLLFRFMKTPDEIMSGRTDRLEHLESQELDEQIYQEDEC
HSF1, sequence (Q00613 whole entry): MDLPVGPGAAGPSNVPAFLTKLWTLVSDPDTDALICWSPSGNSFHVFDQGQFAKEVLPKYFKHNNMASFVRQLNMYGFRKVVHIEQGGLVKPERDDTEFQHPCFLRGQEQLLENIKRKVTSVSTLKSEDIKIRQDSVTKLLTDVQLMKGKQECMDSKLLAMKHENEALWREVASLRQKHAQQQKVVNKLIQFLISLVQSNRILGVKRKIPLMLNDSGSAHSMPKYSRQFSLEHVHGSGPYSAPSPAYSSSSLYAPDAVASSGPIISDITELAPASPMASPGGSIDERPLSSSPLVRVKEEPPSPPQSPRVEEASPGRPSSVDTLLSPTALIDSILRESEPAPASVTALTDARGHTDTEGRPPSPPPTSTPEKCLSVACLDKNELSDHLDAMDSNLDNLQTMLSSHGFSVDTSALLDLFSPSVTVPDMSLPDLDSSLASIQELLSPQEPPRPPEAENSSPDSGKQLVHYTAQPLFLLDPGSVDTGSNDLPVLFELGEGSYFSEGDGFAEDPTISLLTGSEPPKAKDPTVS
ELF4, sequence (Q99607 whole entry): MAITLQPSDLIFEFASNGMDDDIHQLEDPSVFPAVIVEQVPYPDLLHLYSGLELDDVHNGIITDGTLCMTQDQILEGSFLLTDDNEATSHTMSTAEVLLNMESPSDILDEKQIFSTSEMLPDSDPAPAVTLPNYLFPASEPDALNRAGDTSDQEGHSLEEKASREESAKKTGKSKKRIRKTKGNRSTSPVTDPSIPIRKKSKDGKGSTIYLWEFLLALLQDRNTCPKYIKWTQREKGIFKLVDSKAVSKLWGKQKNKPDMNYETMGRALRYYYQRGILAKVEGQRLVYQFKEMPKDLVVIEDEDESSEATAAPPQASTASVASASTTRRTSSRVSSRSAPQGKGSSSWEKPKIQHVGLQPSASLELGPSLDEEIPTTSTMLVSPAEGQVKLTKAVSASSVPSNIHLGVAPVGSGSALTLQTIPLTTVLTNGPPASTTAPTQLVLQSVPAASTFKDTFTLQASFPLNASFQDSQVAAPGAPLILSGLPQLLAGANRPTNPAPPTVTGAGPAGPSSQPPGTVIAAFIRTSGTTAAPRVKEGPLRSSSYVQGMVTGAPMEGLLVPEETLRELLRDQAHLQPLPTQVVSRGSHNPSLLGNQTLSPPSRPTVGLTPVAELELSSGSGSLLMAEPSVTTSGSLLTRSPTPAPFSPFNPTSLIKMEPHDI
ETV1, sequence (P50549 whole entry): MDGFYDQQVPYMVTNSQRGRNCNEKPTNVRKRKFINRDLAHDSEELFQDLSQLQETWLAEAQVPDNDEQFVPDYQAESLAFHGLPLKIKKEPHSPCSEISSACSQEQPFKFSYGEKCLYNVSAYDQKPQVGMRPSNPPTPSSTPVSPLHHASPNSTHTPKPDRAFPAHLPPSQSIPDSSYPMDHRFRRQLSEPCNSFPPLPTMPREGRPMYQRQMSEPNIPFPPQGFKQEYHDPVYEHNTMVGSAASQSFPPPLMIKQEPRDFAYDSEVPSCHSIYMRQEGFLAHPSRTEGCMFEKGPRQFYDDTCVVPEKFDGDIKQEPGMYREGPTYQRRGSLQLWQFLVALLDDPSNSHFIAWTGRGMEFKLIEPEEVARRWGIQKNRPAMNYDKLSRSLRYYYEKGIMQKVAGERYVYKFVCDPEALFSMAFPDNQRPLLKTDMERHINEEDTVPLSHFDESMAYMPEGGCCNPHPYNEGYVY

As for TACCAT, the binding signal was 1.14 fold enrichment (6-mer frequency, TF over GST control) with FEV; 1.13 fold enrichment (6-mer frequency, TF over GST control) in the experiment with ETV5; 1.14 fold enrichment (6-mer frequency, TF over GST control) with HSF1; 1.11 fold enrichment (6-mer frequency, TF over GST control) with SPIC; 1.22 fold enrichment (6-mer frequency, TF over GST control) with ELF4; 1.27 fold enrichment (6-mer frequency, TF over GST control) with ELK4. The binding signal with ETV2 is 1.15 fold enrichment (6-mer frequency, TF over GST control); with ELF3 it was 1.16 fold enrichment (6-mer frequency, TF over GST control); in the experiment with CRX, 1.23 fold enrichment (6-mer frequency, TF over GST control); in the experiment with ETV1 it was 1.2 fold enrichment (6-mer frequency, TF over GST control); with ERF it was 1.22 fold enrichment (6-mer frequency, TF over GST control); with ETV3L, 1.25 fold enrichment (6-mer frequency, TF over GST control). For the same sequence, the binding signal was 1.22 fold enrichment (6-mer frequency, TF over GST control) with ETS2; 1.16 fold enrichment (6-mer frequency, TF over GST control) with SPDEF; 1.16 fold enrichment (6-mer frequency, TF over GST control) with ETV7; 1.14 fold enrichment (6-mer frequency, TF over GST control) in the experiment with ELF5; 1.17 fold enrichment (6-mer frequency, TF over GST control) in the experiment with ETV3; 1.17 fold enrichment (6-mer frequency, TF over GST control) with ETV6.
